The panel holds about 83,000 compounds, 20% with a hit somewhere; the sample as a whole holds those more often.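 Cell lines were cultured in 96-well plates, exposed to a single compound concentration, and assessed for percent growth 48 hours later.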 Calls of active or inactive are those of the source. The calls were made as follows: active = growth percent below 10; inactive = the rest.
Tests used:
Assay in all cases: NCI-60 one-dose screen, 48 h (100 = growth as untreated, 0 = no growth, -100 = all killed)
Details in all cases: 10 µM unless noted
NCI-H23 lung = test system: NCI-H23 lung
NCI-H226 lung = test system: NCI-H226 lung
NCI-H322M lung = test system: NCI-H322M lung
HOP-62 NSCLC = test system: HOP-62 NSCLC
NCI-H460 lung = test system: NCI-H460 lung
HOP-92 NSCLC = test system: HOP-92 NSCLC
NCI-H522 lung = test system: NCI-H522 lung
A549/ATCC NSCLC = test system: A549/ATCC NSCLC
786-0 renal = test system: 786-0 renal
COLO 205 colon = test system: COLO 205 colon

Measured: growth

O=C(OCc1ccc2c(Cl)cc(Cl)c(O)c2n1)N1CCNCC1
inactive: NCI-H23 lung 47.1% | NCI-H226 lung 42.2% | NCI-H322M lung 47.1% | HOP-62 NSCLC 22.9% | NCI-H460 lung 15.4% | HOP-92 NSCLC 44.9% | NCI-H522 lung 42.4% | A549/ATCC NSCLC 17.3% | 786-0 renal 61.1% | COLO 205 colon 54.3%

O=C(NCCO)c1cccnc1
inactive: NCI-H23 lung 102% | NCI-H226 lung 92.7% | NCI-H322M lung 95.9% | HOP-62 NSCLC 91.9% | NCI-H460 lung 98.9% | HOP-92 NSCLC 82.7% | NCI-H522 lung 73% | A549/ATCC NSCLC 88.5% | 786-0 renal 97% | COLO 205 colon 105%

O=C(O)c1cn(C2CC2)c2cc(N3CCN(Cc4cc(Cl)ccc4O)CC3)c(F)cc2c1=O
inactive: NCI-H23 lung 78.8% | NCI-H226 lung 82.8% | NCI-H322M lung 77.9% | HOP-62 NSCLC 64.1% | NCI-H460 lung 52% | HOP-92 NSCLC 59.9% | NCI-H522 lung 67.5% | A549/ATCC NSCLC 30.4% | 786-0 renal 85.1% | COLO 205 colon 75.7%

c1coc2occoc=2o1
inactive: NCI-H23 lung 104% | NCI-H226 lung 97.2% | NCI-H322M lung 110% | HOP-62 NSCLC 94.7% | NCI-H460 lung 113% | HOP-92 NSCLC 85.8% | NCI-H522 lung 91.7% | A549/ATCC NSCLC 97% | 786-0 renal 102% | COLO 205 colon 122%

Cc1cnc([C@]23CC[C@@H](C)[C@H](C)[C@H]2C2=CC[C@@H]4[C@@]5(C)Cc6c([nH]c7ccccc67)C(C)(C)[C@@H]5CC[C@@]4(C)[C@]2(C)CC3)o1
inactive: NCI-H23 lung 27.8% [100 µM] | NCI-H226 lung 59.2% [100 µM] | NCI-H322M lung 37% [100 µM] | HOP-62 NSCLC 43.8% [100 µM] | NCI-H460 lung 16.7% [100 µM] | HOP-92 NSCLC 30.5% [100 µM] | NCI-H522 lung 79.5% [100 µM] | A549/ATCC NSCLC 28.8% [100 µM] | 786-0 renal 27% [100 µM] | COLO 205 colon 43% [100 µM]

CC(C)CCSC1=CC(=O)c2ccccc2C1=O
active: HOP-92 NSCLC -74.5% | NCI-H522 lung -68.9%
inactive: NCI-H23 lung 78% | NCI-H226 lung 69.6% | NCI-H322M lung 79.6% | HOP-62 NSCLC 78.4% | NCI-H460 lung 103% | A549/ATCC NSCLC 79.7% | 786-0 renal 90.6% | COLO 205 colon 132%

CC(C)CCNCC(C)(C)O
inactive: NCI-H23 lung 101% | NCI-H226 lung 111% | NCI-H322M lung 106% | HOP-62 NSCLC 95.5% | NCI-H460 lung 114% | HOP-92 NSCLC 96.6% | NCI-H522 lung 98.7% | A549/ATCC NSCLC 105% | 786-0 renal 111% | COLO 205 colon 118%

O=[N+]([O-])c1cc(CCl)ccc1OCCBr
inactive: NCI-H23 lung 102% | NCI-H226 lung 94.8% | NCI-H322M lung 104% | HOP-62 NSCLC 105% | NCI-H460 lung 101% | HOP-92 NSCLC 98.6% | NCI-H522 lung 96.1% | A549/ATCC NSCLC 104% | 786-0 renal 103% | COLO 205 colon 107%

O=[N+]([O-])c1cccc(N=NNc2cccc([N+](=O)[O-])c2)c1
inactive: NCI-H23 lung 95.2% | NCI-H226 lung 108% | NCI-H322M lung 101% | HOP-62 NSCLC 110% | NCI-H460 lung 100% | HOP-92 NSCLC 64.4% | NCI-H522 lung 78% | A549/ATCC NSCLC 86.7% | 786-0 renal 90.4% | COLO 205 colon 113%

CC1=CCc2ccccc21
inactive: NCI-H23 lung 97.6% | NCI-H226 lung 95.3% | NCI-H322M lung 91.3% | HOP-62 NSCLC 101% | NCI-H460 lung 99.8% | HOP-92 NSCLC 82% | NCI-H522 lung 90.5% | A549/ATCC NSCLC 97.1% | 786-0 renal 103% | COLO 205 colon 105%

O=C1CC(C(F)(F)F)Cc2nc3ccc(Br)cc3cc21 (stereo not given)
inactive: NCI-H23 lung 83.3% | NCI-H226 lung 87.6% | NCI-H322M lung 78.2% | HOP-62 NSCLC 87.1% | NCI-H460 lung 87.8% | HOP-92 NSCLC 85.8% | NCI-H522 lung 84.8% | A549/ATCC NSCLC 91.8% | 786-0 renal 96.4% | COLO 205 colon 100%

Cc1cc(C)c(-c2cc(O)c(-c3c(C)cc(C)cc3C)cc2O)c(C)c1
inactive: NCI-H23 lung 34.9% | NCI-H226 lung 64.4% | NCI-H322M lung 68.6% | HOP-62 NSCLC 47.2% | NCI-H460 lung 16.9% | HOP-92 NSCLC 94.3% | A549/ATCC NSCLC 47.6% | 786-0 renal 30.4%
active: NCI-H522 lung -12.7% | COLO 205 colon -12.8%

C#C[C@]1(O)CC[C@H]2[C@@H]3CC=C4c5nc(Nc6ccccc6[N+](=O)[O-])sc5CC[C@]4(C)[C@H]3CC[C@@]21C
inactive: NCI-H23 lung 86.5% | NCI-H226 lung 80.9% | NCI-H322M lung 72.9% | HOP-62 NSCLC 69.2% | NCI-H460 lung 55.7% | HOP-92 NSCLC 72.6% | NCI-H522 lung 73.4% | A549/ATCC NSCLC 62.2% | COLO 205 colon 86.7%
active: 786-0 renal 5.63%

O=C1NC(=O)C(Cc2ccccc2)(Cc2ccccc2)N1
inactive: NCI-H23 lung 101% | NCI-H226 lung 90.4% | NCI-H322M lung 106% | HOP-62 NSCLC 84.9% | NCI-H460 lung 104% | HOP-92 NSCLC 87.5% | NCI-H522 lung 97.5% | A549/ATCC NSCLC 102% | 786-0 renal 90.9% | COLO 205 colon 107%

C[N+](C)(C)c1ncnc2[n-]cnc12
inactive: NCI-H23 lung 57.8% | NCI-H226 lung 90.4% | NCI-H322M lung 105% | HOP-62 NSCLC 105% | NCI-H460 lung 100% | HOP-92 NSCLC 83.2% | NCI-H522 lung 68.9% | A549/ATCC NSCLC 100% | 786-0 renal 72.7% | COLO 205 colon 103%

COc1ccc2c(c1)C(C)Cc1c(ncnc1-n1cnc3ccccc31)N2C (stereo not given)
active: NCI-H522 lung -18.9% | COLO 205 colon -28.7%
inactive: NCI-H23 lung 32.3% | NCI-H226 lung 41.5% | NCI-H322M lung 54.9% | HOP-62 NSCLC 24.1% | NCI-H460 lung 11.8% | HOP-92 NSCLC 45.1% | A549/ATCC NSCLC 21.4% | 786-0 renal 29%

COC(=O)[C@]12CCC(C)(C)C[C@H]1C1=CC[C@@H]3[C@@]4(C)C/C(=C/c5cccnc5)C(=O)C(C)(C)[C@@H]4CC[C@@]3(C)[C@]1(C)CC2
active: NCI-H23 lung -40.6% [100 µM] | NCI-H226 lung -51.7% [100 µM] | NCI-H322M lung -13.4% [100 µM] | HOP-62 NSCLC -19.3% [100 µM] | NCI-H460 lung -39.3% [100 µM] | HOP-92 NSCLC -61.5% [100 µM] | NCI-H522 lung -72.9% [100 µM] | A549/ATCC NSCLC 0.0781% [100 µM] | 786-0 renal -29.1% [100 µM] | COLO 205 colon -46.2% [100 µM]

COc1ccc(OC)c([N+](=O)[O-])c1C(=O)CNC(C)=O
inactive: NCI-H23 lung 105% | NCI-H226 lung 101% | NCI-H322M lung 105% | HOP-62 NSCLC 105% | NCI-H460 lung 107% | HOP-92 NSCLC 89.9% | NCI-H522 lung 95.7% | A549/ATCC NSCLC 100% | 786-0 renal 103% | COLO 205 colon 114%

C[n+]1c(-c2ccccc2)c2cc(N)ccc2c2ccccc21
inactive: NCI-H23 lung 27.5% | NCI-H226 lung 26.3% | NCI-H322M lung 70.8% | HOP-62 NSCLC 63.8% | NCI-H460 lung 28.4% | HOP-92 NSCLC 54.5% | A549/ATCC NSCLC 44.4% | 786-0 renal 55.3% | COLO 205 colon 16.7%
active: NCI-H522 lung -5.84%

O=C1COCCN1c1ccc(NCc2cn(Cc3ccc(F)cc3)c3ccccc23)cc1
active: NCI-H226 lung -56.5% | COLO 205 colon 5.22%
inactive: NCI-H23 lung 58.9% | NCI-H322M lung 87.3% | HOP-62 NSCLC 62.5% | NCI-H460 lung 15.4% | HOP-92 NSCLC 68.2% | NCI-H522 lung 58.1% | A549/ATCC NSCLC 48.4% | 786-0 renal 67.1%

C=CCCC1(C)NC(=O)NC1=O (stereo not given)
inactive: NCI-H23 lung 96.5% | NCI-H226 lung 105% | NCI-H322M lung 108% | HOP-62 NSCLC 84% | NCI-H460 lung 104% | HOP-92 NSCLC 87.1% | NCI-H522 lung 86.1% | A549/ATCC NSCLC 93.4% | 786-0 renal 93.5% | COLO 205 colon 102%

CC(C)=CC/C=C(/C)[C@H]1CC[C@]2(C)[C@@H]1CC[C@@H]1[C@@]3(C)CC/C(=N/O)C(C)(C)[C@@H]3CC[C@]12C
inactive: NCI-H23 lung 47.5% [100 µM] | NCI-H226 lung 59.7% [100 µM] | NCI-H322M lung 77.3% [100 µM] | HOP-62 NSCLC 74.2% [100 µM] | NCI-H460 lung 40.5% [100 µM] | HOP-92 NSCLC 53.1% [100 µM] | NCI-H522 lung 21.3% [100 µM] | A549/ATCC NSCLC 54.9% [100 µM] | 786-0 renal 58.7% [100 µM] | COLO 205 colon 65.8% [100 µM]

C#CCNC(=O)CC[C@]1(C)[C@H]2CC[C@@H]3[C@@H]([C@@](C)(O)CCC=C(C)C)CC[C@@]3(C)[C@]2(C)CC[C@H]1C(=C)C
active: HOP-92 NSCLC -25.5% [100 µM] | NCI-H522 lung -73.1% [100 µM] | 786-0 renal -67.9% [100 µM]
inactive: NCI-H23 lung 16.3% [100 µM] | NCI-H226 lung 51.5% [100 µM] | NCI-H322M lung 75.7% [100 µM] | HOP-62 NSCLC 51.5% [100 µM] | NCI-H460 lung 33.7% [100 µM] | A549/ATCC NSCLC 37.7% [100 µM] | COLO 205 colon 42.7% [100 µM]

Reference: PubChem BioAssay (NCI)
